Source: PubChem (several laboratories)
CDK5 inh – CDK5/p35 (human) kinase inhibition | Q00535+Q15078 | Recombinant CDK5/p35, ADP-Glo luminescence, 60 min | inhibition, % at 10 µM | hit rate 0.01% among 330,000;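 active = highest replicate inhibition of at least 50% and at least 75% of replicates reaching 50%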;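 also: plate controls were DMSO neutral control for no effect and GW8510 at 10 µM for full effect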
Rtt109 HAT inh – inhibitors of Candida albicans Rtt109/Vps75 histone acetyltransferase; inhibition, % at 34.9 µM; purified Rtt109/Vps75, ThioGlo CoA-SH fluorescence, 4 h; Q5AAJ8; AID 540336; hit rate 0.16% among 330,000;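 active = inhibition of at least 50% in every replicate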
Target sequence (Q5AAJ8 whole entry, looked up): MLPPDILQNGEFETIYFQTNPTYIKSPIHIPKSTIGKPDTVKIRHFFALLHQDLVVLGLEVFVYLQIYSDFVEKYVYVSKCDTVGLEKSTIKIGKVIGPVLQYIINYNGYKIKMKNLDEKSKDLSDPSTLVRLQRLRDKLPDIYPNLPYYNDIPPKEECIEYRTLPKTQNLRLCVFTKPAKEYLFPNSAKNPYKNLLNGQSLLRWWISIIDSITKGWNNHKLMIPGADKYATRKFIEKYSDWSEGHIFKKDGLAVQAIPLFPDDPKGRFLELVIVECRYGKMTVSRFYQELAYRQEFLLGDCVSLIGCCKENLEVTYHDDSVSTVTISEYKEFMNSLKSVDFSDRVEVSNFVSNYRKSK
dFosB act – activators of mouse delta FosB homodimer. activation, % at 25 µM. P13346. hit rate 0.99% among 340,000. purified delta FosB, TAMRA-CDK5 oligo fluorescence polarization; percent of positive-control signal above neutral wells;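 active = mean activation above about 17%, with every replicate also reaching it, limit read from the data, passing the limit was not always enough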
DYRK1A inh – inhibitors of rat Dyrk1A kinase. Q63470. ADP-Glo luminescence, NFATc1 peptide. inhibition, % at 12.5 µM. hit rate 0.43% among 310,000; in the data active = inhibition above about 50%;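 also: plate controls were vehicle with enzyme for no effect and no enzyme for full effect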
esBAF inh – inhibitors of esBAF chromatin remodeling in mouse ES cells. Bmi1-luciferase knock-in reporter, 24 h; 100% = twice the neutral-well signal. reporter increase, % at 12.5 µM. hit rate 2% among 350,000; in the data active = activation above about 40%;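 also: 0% = median of the plate's neutral control wells and 100% = double that signal; a rise in the Bmi1 reporter signal indicates esBAF inhibition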
SMARCA2 act – activators of SMARCA2 function | MG213 cells, MMTV-luciferase reporter, dexamethasone, overnight | activation, % at 9.1 µM | hit rate 1% among 370,000 | AID 652017; in the data active = activation above about 7.8%;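 also: 0% = vehicle wells and 100% = reference activator wells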
* = called active by the depositor; ? = inconclusive; . = no result shown; ! = not confirmed by another sample. This is a sample that favours compounds with a hit; in the whole collection about 3.2% have one here.

SMILES	CDK5 inh	Rtt109 HAT inh	dFosB act	DYRK1A inh	esBAF inh	SMARCA2 act
C[C@H](CO)N1C[C@H](C)[C@H](CN(C)C(=O)c2ccc(F)cc2)Oc2cc(C3=CCCC3)ccc2S1(=O)=O	.	.	.	.	-1	.
CC(C)(C)c1ccc(-c2noc(CCC(N)=O)n2)cc1	0	8	-2	2	-79	-12
O=C(CCN1CCCCC1)NCC[C@@H]1CC[C@@H](NC(=O)C2CCOCC2)[C@H](CO)O1	.	.	.	.	1	.
C[C@H]1CN([C@@H](C)CO)C(=O)c2cc(C3=CCCCC3)cnc2O[C@@H]1CN(C)C(=O)Nc1ccccc1	.	.	.	.	-1	.
COC(=O)C(=Cc1ccc(OCc2ccc([N+](=O)[O-])cc2)c(OC)c1)C(=O)OC	1	11	0	2	74*	-1
COC(=O)C[C@H]1CC[C@H]2[C@@H](COC[C@@H](O)CN2CCC(F)(F)F)O1	.	.	.	.	-3	.
COc1cc(NC(C)=O)ccc1NC(=O)c1cc2ccccc2o1	1	-8	3	12	55*	2
C[C@@H]1CN([C@H](C)CO)C(=O)c2cc(NC(=O)Nc3ccccc3)ccc2O[C@@H]1CN(C)Cc1ccc(-c2ccccc2)cc1	.	.	.	.	4	.
C[C@@H]1CCCCO[C@H](CN(C)Cc2ccc3c(c2)OCO3)[C@H](C)CN([C@H](C)CO)C(=O)c2cc(NS(=O)(=O)c3ccccc3)ccc2O1	.	.	.	.	0	.
COc1ccc(N2CCN(C(=O)C3Cc4ccccc4CN3C(=O)c3ccccc3)CC2)cc1 (stereo unspecified)	-1	2	-4	.	72*	-1
COc1ccc(C(=O)NCCn2ccc3ccccc32)cc1	0	-7	0	5	44*	2
O=C(CSCc1ccccc1Cl)N1CCN(c2ccccn2)CC1	1	-1	8	2	58*	3
Cc1ccccc1NC(=O)c1ccc2ccccc2c1	-1	1	-2	2	45*	3
COc1ccc(CC(=O)N2CCN(c3ccccn3)CC2)cc1OC	-1	-4	7	-4	4	-4
COc1ccc(Oc2ncnc3sccc23)cc1	0	5	-5	.	45*	3
CCC(=O)N(C)C[C@H]1Oc2cc(-c3ccc(F)cc3)ccc2S(=O)(=O)N([C@H](C)CO)C[C@H]1C	.	.	.	.	4	.
COc1cccc2c(=O)c3ccccc3oc12	2	-6	-32	5	66*	7
CC1CCc2c(sc(NC(=O)/C=C/c3cccs3)c2C(=O)O)C1 (stereo unspecified)	1	0	-3	2	53*	0
COc1cccc(S(=O)(=O)Nc2ccc3c(c2)[C@H]2C[C@H](CC(=O)NCc4ccccc4F)O[C@@H](CO)[C@H]2O3)c1	.	.	.	.	-1	.
OC(c1ccccc1)c1ncc(-c2ccccc2Cl)[nH]1 (stereo unspecified)	.	.	.	.	?	7.9*
COCC(=O)N[C@H]1CC[C@@H](CC(=O)NCc2ccc(Cl)cc2)O[C@H]1CO	.	.	.	.	4	.
CC1CCN(C(=O)/C=C/c2ccc(C(C)(C)C)cc2)CC1	0	35	-6	.	.	5
CC(C)NC(=O)Nc1cccc2c1O[C@H](CN(C)C(=O)Nc1ccc3c(c1)OCO3)[C@@H](C)CN([C@H](C)CO)C2=O	.	.	.	.	0	.
Cc1[nH]c2ccccc2c1/C=N/Nc1nc(Nc2ccccc2)nc(N2CCOCC2)n1	1	2	23*	-1	12	0
O=C(NC1CCCCC1)c1ccc([N+](=O)[O-])o1	2	0	2	-5	18	.
SMILES	CDK5 inh	Rtt109 HAT inh	dFosB act	DYRK1A inh	esBAF inh	SMARCA2 act
C[C@H]1CCCCO[C@H](CN(C)C(=O)Nc2ccc(F)cc2)[C@@H](C)CN([C@@H](C)CO)C(=O)c2cc(NC(=O)Nc3ccc4c(c3)OCO4)ccc2O1	.	.	.	.	51*!	-6
C[C@H]1CN([C@@H](C)CO)C(=O)Cc2cc(NC(=O)CCN3CCOCC3)ccc2O[C@@H]1CN(C)C(=O)Nc1ccccc1	.	.	.	.	-5	.
COc1cc(/C=C2\SC(=O)N(CC(=O)Nc3cccc(C)c3)C2=O)ccc1OC(C)C(=O)O (stereo unspecified)	3	4	1	1	-3	0
C[C@@H]1CN([C@H](C)CO)C(=O)c2cc(NS(=O)(=O)c3ccc(Cl)cc3)ccc2O[C@@H](C)CCCCO[C@H]1CN(C)Cc1ccc2c(c1)OCO2	.	.	.	.	-13	.
CC1=CCC(COC(=O)Nc2ccccc2)CC1 (stereo unspecified)	0	-7	-1	-2	84*	3
CC(=O)Nc1sc(C)c(C)c1C(=O)OCC(=O)Nc1ccccc1	0	3	12	5	18	3
Cc1ccc(CN(C(=O)c2ccccc2C)C2CCS(=O)(=O)C2)o1 (stereo unspecified)	0	72*	5	0	.	0
Cc1cccc(NC(=O)c2ccoc2C)n1	0	-9	2	0	45*	2
CC(=O)c1ccc(Nc2ccc(-c3ccccc3C)nn2)cc1	-1	15	2	-2	83*	6
Cc1ccc(NC(=O)Nc2ccccc2C(=O)NCc2ccccc2)cc1	1	0	-1	0	51*	3
Cc1cc2c(nn1)CCc1nonc1-2	1	-23	1	-3	1	.
O=C(C[C@H]1C[C@@H]2c3cc(NC(=O)C4CCOCC4)ccc3O[C@@H]2[C@H](CO)O1)NCC(F)(F)F	.	.	.	.	-3	.
c1ccc(N2CCN(c3nc4cc5c(cc4s3)OCCO5)CC2)cc1	0	-6	-10	-5	48*	1
CCOC(=O)Cc1nc2ccccc2[nH]1	-1	4	-2	1	10	-4
COc1ccc(O)c(-c2cc(-c3cccc(Br)c3)n[nH]2)c1	0	3	-13	10	62*	4
Cc1noc(C)c1S(=O)(=O)Nc1ccc2c(c1)CC(=O)N([C@@H](C)CO)C[C@@H](C)[C@@H](CN(C)C)O2	.	.	.	.	0	.
O=C(/C=C/NNC(=O)c1ccccc1O)c1ccccc1	0	-4	-7	1	61*	-1
Cc1ccc(O)c(Nc2c3ccccc3nc3ccccc23)c1	2	5	35*	3	0	1
O=C(COC(=O)c1ccc(O)cc1)Nc1ccc2c(c1)OCCO2	1	17	-5	.	?	2
O=c1cc(-c2ccccc2)[nH]c2cc(Cl)ccc12	0	-7	-4	3	-6	0
COc1cc(/C=C/c2nc(-c3ccccc3O)n[nH]2)cc(OC)c1OC	0	18	?	15	.	-2
O=C(Cc1nnc(NC(=O)c2ccccc2)s1)N/N=C/c1cccc(O)c1	-1	0	1	0	2	0
CN(C[C@@H]1N[C@H](CO)[C@@H]1c1ccc(-c2cccc(F)c2)cc1)C(=O)C1CCC1	.	.	.	.	-7	.
NCC12CC3CC(C1)CC(c1ccc(Cl)cc1)(C3)C2	-3	51*	5	0	.	-4
O=C(/C=C/c1ccccc1)Nc1cccc(C(=O)NCCc2ccccc2)c1	-3	-8	-15	7	62*	1
CC(C)(C)c1cc(C(=O)NNC(=O)Nc2ccccc2)n(Cc2ccccc2)n1	1	-4	0	-11	-3	-3
[O-]/[N+](=C\c1ccccc1)c1ccc(Br)cc1	0	0	9	-5	75*	3
